High-throughput results: PubChem BioAssay, National Center for Advancing Translational Sciences (NCATS)
KCNH2 WT inh = inhibitors of human wildtype KCNH2 potassium channel | Q12809 | U2OS, BacMam KCNH2, thallium flux FluxOr; active compounds read low | activity change, % at 1.84 µM | 340,000 tested, 0.37% active | AID 720551;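 active = maximum activity change below -70%; inconclusive = maximum activity change between -70% and -50%; inactive = maximum activity change above -50%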; also: % is scaled to controls: 0 for no effect and ±100 for the full control effect
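U2OS cells were transduced with wild-type KCNH2 virus (2.03 x 10^8 / mL) for 4 h at room temperature, then cultured overnight at 37 C. Thallium flux was read with FluxOr dye. Rate constants were normalized to DMSO controls.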
TRPV1 PAM = enhances activation of the human vanilloid receptor TRPV1; potentiation, % at 8.33 µM; Q8NER1; TRPV1-expressing cells, Fluo-8 calcium influx, capsaicin EC20 potentiation; 320,000 tested, 0.02% active; in the data active = potentiation above about 80%; inconclusive = between about 30% and that limit; also: 0% is about no effect
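TRPV1-expressing cells were cultured overnight at 35.5C and loaded with Fluo-8 calcium dye for 40 to 90 min at room temperature. After a 10 s baseline, compound was added and calcium influx was read kinetically for 3 min (ex 480/em 520 nm).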
KCNH2 3.1 block = KCNH2 3.1 (human) potassium channel inhibition | 340,000 tested, 0.95% active | AID 720553 | U2OS KCNH2 3.1, thallium flux FluxOr; active compounds read low | activity change, % (tested at about 1.8 µM);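 active = maximum activity change below -70%; inconclusive = maximum activity change from -70% to -50%; inactive = maximum activity change above -50%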;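 also: thallium influx rate constant from kinetic fluorescence after stimulation buffer; % is scaled to controls: 0 for no effect and ±100 for the full control effect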
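Steps: virus added to U2OS suspension (4 h, RT, dark); medium with 10% FBS added, cells plated, 37 C overnight; FluxOr/Red40 loading buffer 45 min RT; stimulation buffer, 2 min kinetic read; rate constant normalized.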
TRPV1 agonist = agonists of human vanilloid receptor 1 (TRPV1) | Q8NER1 | TRPV1-expressing cells, Fluo-8 calcium influx, agonist mode | activation, % at 8.33 µM | 320,000 tested, 0.19% active; in the data active = activation above about 80%; inconclusive = between about 30% and that limit; also: 0% is about no effect
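TRPV1-expressing cells were cultured overnight at 35.5C and loaded with Fluo-8 calcium dye for 40 to 90 min at room temperature. After a 10 s baseline, compound was added and calcium influx was read kinetically for 3 min (ex 480/em 520 nm).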
* hit, by the source's call; i = inactive; u = inconclusive; x = no result shown. This is a sample that favours compounds with a hit; in the whole collection about 1.2% have one here.

SMILES	KCNH2 WT inh	TRPV1 PAM	KCNH2 3.1 block	TRPV1 agonist
CCOC(=O)C1=CN(C(C)C)CCC1=O	2	x	8	x
CCC(C)Sc1ccc(-c2nc3ccc(C)cn3c2NCc2ccccc2)cc1OC (stereo not drawn)	0	30	-47	88*
O=C(CN1CCCC1)Nc1ccccc1Sc1ccc(Cl)cc1	10	-14	-90*	-12
Cn1c2ccccc2c2ncn(Cc3ccc(F)cc3)c(=O)c21	-1	-3	4	80*
COc1ccc(NC(=O)CN2C(=O)NC3(CCCCC3C)C2=O)cc1OC (stereo not drawn)	1	5	-7	-1
CCNC(=S)N(Cc1c(C)noc1C)c1ccccc1	-8	25	7	-4
Cn1c(CN2CCCCC2)nc2cc([N+](=O)[O-])ccc21	12	11	-185*	-8
CSc1nc(N)c(NC(=O)c2ccc(Br)o2)c(=O)[nH]1	21	-13	x	-3
COc1cc2c(c(Br)c1N)-c1cc(Br)c(N)cc1C2=O	-6	x	3	x
O=C(NC1CCN(CC(=O)N(c2ccccc2)c2ccccc2)CC1)c1ccc([N+](=O)[O-])cc1	-77*	4	-111*	-5
O=C(c1cccc([N+](=O)[O-])c1)N1CCc2ccccc21	8	3	-3	-5
O=C(Nc1cc(Cl)ccc1N1CCOCC1)c1ccc(=O)[nH]c1	-5	x	-10	x
Cc1ccc(CNC(=O)c2nnn(-c3cccc(C)c3)c2N)cc1	25	x	-108*	x
COc1ccccc1-n1cnnc1SCC(=O)Nc1ccccc1	-1	3	-86*	-5
COc1ccc(N2CCN(c3ccnc4cc(Cl)ccc34)CC2)cc1	7	-20	-81*	10
Cc1c(NC(=O)C(C)C)cccc1-c1nc2ncccc2o1	11	-6	4	3
COc1cc(NS(=O)(=O)c2ccc3[nH]c(=O)oc3c2)cc(OC)c1	20	1	-71*	-5
Cc1ccc(NC(=O)CCN2CCN(C/C=C/c3ccccc3)CC2)cc1	-96*	12	-86*	0
O=C(NC1CC1)c1ccc2c(c1)S(=O)(=O)c1cc(Cl)ccc1C2=O	x	-13	x	5
COc1ccc(CNCc2ccc3ccccc3c2)c(OC)c1	7	-2	-98*	9
COc1ccc(CCNC(=O)COC(=O)Cc2c[nH]c3ccccc23)cc1OC	21	x	3	x
CCN(CC)CCN(C(=O)/C=C/c1cccs1)c1nc2ccc(Cl)cc2s1	-149*	-8	-100*	-1
COc1ccc(CN2CCc3c([nH]c4ccccc34)C2)c(OC)c1C	15	-1	-79*	14
CCOC(=O)C1=C(C)NC(C)=C(C(=O)OCC)C1C(=O)OCC(=O)NC(C)c1ccccc1 (stereo not drawn)	-104*	4	-11	9
COc1cc(CN2CCC(Oc3cc(C(=O)NC4CC4)ccc3OC)CC2)cc(OC)c1	-18	-5	-28	1
SMILES	KCNH2 WT inh	TRPV1 PAM	KCNH2 3.1 block	TRPV1 agonist
CC(=O)c1ccc(OCC(=O)Nc2nnc(C3CC3)s2)cc1	9	x	-9	x
Cc1cc2cc(CN(Cc3ccc4c(c3)OCO4)Cc3nnnn3C3CCCC3)c(=O)[nH]c2cc1C	2	25	-11	0
COC(=O)[C@H](CCSC)NC(=O)Cn1cnc2c(NCc3ccccc3)ncnc21	-2	x	8	x
CCn1nc(C)c(CN2CCC(C(=O)Nc3cccc(-c4cccc(Cl)c4)c3)CC2)c1C	-94*	7	-95*	2
CN1C(=O)c2cccc3c(Cl)ccc(c23)C1=O	-13	-1	6	2
Nc1cc2c(cc1N)-c1ccccc1C2	1	x	16	x
O=C1[C@@H]2[C@H](C(=O)N1CC(O)COCc1ccccc1)C1C=C[C@H]2C1 (stereo partly drawn)	3	x	6	x
C[C@H](CO)N1C[C@H](C)[C@@H](CN(C)CC2CCCCC2)Oc2c(NC(=O)Cc3ccccc3)cccc2C1=O	-10	x	-23	x
CC1(C)Oc2ccc(NC(=O)C3COc4ccccc4O3)cc2O1 (stereo not drawn)	-145*	8	-172*	2
CCn1ncc(CN2CCC(C(=O)Nc3cccc(-c4cccc(F)c4)c3)CC2)c1C	-117*	u	-97*	0
c1coc(C2=NC(c3ccco3)C(c3ccco3)N2)c1 (stereo not drawn)	-4	x	6	x
O=C(CN(c1ccccc1Cl)S(=O)(=O)c1ccccc1)N/N=C/c1ccccc1C(=O)O	7	1	-2	-3
